Assay results published in ChEMBL document CHEMBL3988442, “University of Dundee, Small-Polar-MMV Screening Library” (2021).
Values joined by “and” are separate entries in the source; they are usually repeats but may differ in a detail not shown here. Equal values may be shown once. Hit rate of the full screen: of about 38,000 compounds, about 1,200 (3.2%) showed an effect of 50% or more. The median lay at about -58%. This excerpt belongs to a sample that is enriched for strong results.

Test system: Plasmodium falciparum
Experiment: Calibr Malaria Delayed Death Assay SOP
Assay type: functional, organism-based
Set-up: scale not given: in the data most compounds retested in dose-response had high values
Conditions: concentration 4.99e-06 (unit not given; other assays of the set use mol/L)

SMILES | Percent Effect | Percent Effect (4.99 µM)
CNS(=O)(=O)c1cccc(C(C)NCc2cccc(OC)c2)c1 (centres undefined) | -0.2291% | 
CCn1nc(C)c(C(=O)N2C[C@@H](CN(C)C)[C@@H](CO)C2)c1C |  | -17.38% and -19.57%
Cc1ccc2c(n1)N(CC(C)C)CCN(S(C)(=O)=O)C2.O=C(O)C(F)(F)F | -91.42% | 
COc1coc(C(=O)Nc2nc(-c3ccccn3)cs2)cc1=O | 19.28% | 
Cc1noc(C)c1CN1CC[C@H]2OCC[C@@]2(C(=O)N2CCOCC2)C1.O=C(O)C(F)(F)F | -52.8% | 
CCCS(=O)(=O)NCCc1ncc(CC)s1 | -128.9% | 
CC(C)Nc1nc(-c2ccccc2)nc2c1CCN(C(=O)C1CC1)CC2.O=C(O)C(F)(F)F | 24.24% | 
Cc1cnn(C2CN(CC(O)c3ccc(F)cc3)C2)c1 (centres undefined) | 56.46% | 
COc1ccc(CCC2CCCCN2)cc1OC (centres undefined) | -120.3% | 
COc1ccc(N2CCN(C(=O)CCc3n[nH]c(C)n3)CC2=O)cc1 | -47.6% | 
Cn1cnc(S(=O)(=O)N2CCN(Cc3ccco3)CC2)c1Cl | -15.28% | 
COc1ccc(C(C(=O)O)N(C)CCN2CCCC2)c(C)c1 (centres undefined) | -56.58% | 
CS(=O)(=O)NC[C@H]1Cn2c(-c3ccc(Cl)cc3)cnc2CO1 | 56.68% | 
CS(=O)(=O)CCCNC(=O)Nc1sc2ccccc2c1Cl | -18.18% | 
CN(C)C(=O)CN1CCCC1c1cccc(Cc2ccccc2F)n1 (centres undefined) | 67.28% | 
COC(=O)CCCC(=O)N1CCCCC1c1ccc(F)cc1 (centres undefined) | -184.4% | 
CN(C)C[C@@H]1CN(Cc2ccccc2C#N)C[C@@H]1CO | -49.24% | 
CCc1c(C)nc2ccccc2c1N1CCC(NC(C)=O)CC1 | 21.66% | 
Cc1cc(CN2CCO[C@H]3[C@H](OCc4csc(C)n4)CC[C@@H]32)no1.O=C(O)C(F)(F)F.O=C(O)C(F)(F)F | -78.11% | 
CN(Cc1cn(C2CCNCC2)nn1)CC1CCCO1 (centres undefined) | -84.49% | 
O=C(NCc1ccon1)N1CCC(n2ccc(C(F)(F)F)n2)CC1 | -25.88% | 
Cc1ccccc1C1(CNCc2cnc(N3CCOCC3)nc2)CC1 | 50.04% | 
CC(C)NC(=O)[C@H](C)NC(=O)N1CCN(c2ccc(Cl)cc2)CC1 | -40.36% | 

SMILES | Percent Effect | Percent Effect (4.99 µM)
Cc1cc(CN2CCC(CNS(=O)(=O)c3ccccc3F)CC2)c(C)o1 | 78.36% | 
CCC(=O)N1CCC[C@]2(C(=O)N(C)C)CN(c3ccccn3)C[C@@H]2C1.O=C(O)C(F)(F)F | -7.405% | 
NC(=O)c1ccc(N2CCCCC2)c(NC(=O)c2cc(Br)ccc2F)c1 | -77.22% | 
CCc1n[nH]c(C2CN(C(=O)COCC(F)(F)F)CCO2)n1 (centres undefined) | -109.1% | 
CN(Cc1ccc(N(C)C)cc1)C(=O)NCc1nnc2n1CCC2 | -107.1% | 
Cc1nc(C)n(CC2CCCN(Cc3ncc(C(C)(C)C)o3)C2)n1 (centres undefined) | -87.32% | 
CC(C)[C@@H](N)C(=O)NCc1cccnc1N1CCc2ccccc2C1 | 28.21% | 
O=C1CC(NCc2cccc(O)c2)CN1CCc1cccc(Cl)c1 (centres undefined) | -115.5% | 
CC(=O)N(C)CC(=O)NC(C)c1ccc(OCCC(C)C)cc1 (centres undefined) | -42.24% | 
Cc1cccc(-c2[nH]ncc2CNCC2CCN(CC(C)O)CC2)c1 (centres undefined) | -49.15% | 
CCc1cnc(C)nc1N1CCC(Cc2cccc(C(=O)O)c2)C1 (centres undefined) | -30.8% | 
Cn1ccnc1CNC[C@H]1Cn2cc(-c3ccccc3)nc2CO1 | 55.94% | 
O=C1NC(c2ccccc2)=N[C@@]12CC[C@@H]1CN(Cc3ccco3)C[C@@H]12 | 17.95% | 
CCC(C)N(Cc1c[nH]c(C)n1)Cc1ccccc1Cl (centres undefined) | 47.84% | 
Cc1ccc(CN(Cc2[nH]cnc2C)C2CC(C)(C)NC(C)(C)C2)o1.O=C(O)CC(O)(CC(=O)O)C(=O)O | -80.85% | 
O=C(O)C(F)(F)F.c1cnc(NC2COC3(CCN(Cc4ccoc4)CC3)C2)nc1 (centres undefined) | -27.43% | 
O=C(O)CN1CCC(c2ccccc2)C1 (centres undefined) | -52.87% | 
COc1cccc(CNCc2ccc(F)c(Cl)c2)c1O | 79.38% | 
CCc1nnc(CN2CCN(c3cccc(OC)c3)C(=O)C2)o1 | -165.5% | 
Cc1cccc(CNC(=O)Nc2cc(C(F)(F)F)c[nH]c2=O)n1 | -120.3% | 
Cc1ccc(N2CCC3(CCN(C(=O)c4ccsc4)CC3)C2)nn1 | -9.92% | 
COc1ccc(CCC(=O)NCc2cc(C)on2)cc1 | -56.8% | 
Cn1cc(N2CCC3(CCCN(Cc4ccoc4)C3)C2=O)cn1 (centres undefined) | -100.7% | 

SMILES | Percent Effect | Percent Effect (4.99 µM)
CC(=O)c1c(C)nn(CC(=O)Nc2ccc(Br)cc2)c1C | 66.34% | 
Clc1snnc1CN1CCN(c2nccs2)CC1 | -49.26% | 
CCN(c1ccc(C(=O)NCc2cc[nH]n2)cc1)C(C)C | 57.8% | 
Clc1ccc(C(CNCc2ccncc2)n2cccn2)cc1 (centres undefined) | -53.83% | 
CC(C)Nc1nc(N2CCCC2)nc2c1CN(S(C)(=O)=O)CC2 | 50.55% | 
Cc1ccc(-c2nc(CN3CCCC3Cn3cncn3)co2)cc1 (centres undefined) | -9.69% | 
CN1[C@H](Cn2cncn2)C[C@@H]2CN(Cc3cccc(C#N)c3)CC[C@@H]21.O=C(O)C(F)(F)F.O=C(O)C(F)(F)F | -71.32% | 
Cc1nn(C)c(Cl)c1C1CCCN1C(=O)c1ccnn1C (centres undefined) | -125.5% | 
CC(C)NC(=O)c1nn(C)c(NC(=O)Cc2ccccc2)c1F | -24.59% | 
CC(NC(=O)NCC1(c2ccc(F)cc2)CCCC1)c1nncn1C (centres undefined) | -7.891% | 
Cc1ncc(CNCCO)c2cc(C(=O)c3ccc(Br)cc3)oc12.Cl | 88.87% | 
COc1cnc(N2CC(N3CCOCC3)C2)nc1-c1ccnn1C | 75.52% | 
CCn1nnc2c1C(COCCN(C)C)CN(Cc1ccco1)C2.O=C(O)C(F)(F)F.O=C(O)C(F)(F)F (centres undefined) | -73.97% | 
Cc1nnn2c1COC(CNC(=O)c1cccn1C)C2 (centres undefined) | -28% | 
CN(C)CCCNCC1CCOC(C)(C)C1 (centres undefined) | 16.23% | 
CCOc1cccc(C(=O)N(CCC#N)Cc2ccccn2)c1 | -89.54% | 
Cc1cc(N(Cc2ccccn2)C2CC2)n2nc(C(F)(F)F)nc2n1 | -69.19% | 
COCCC(=O)N1CCC2(CCCN2Cc2ccccc2)C1 (centres undefined) | -58.21% | 
CCOc1ncccc1C(=O)N1CCCC1Cn1cc(C)cn1 (centres undefined) | -83.81% | 
O=C(CCc1ccccc1)NCC1CCN(Cc2ccsc2)CC1 | 18.12% | 
Cc1ccnn1CCN1CCCC2(CCC(=O)N(C3CCCC3)C2)C1 (centres undefined) | -99.39% | 
Nc1nc(CN2CCCC(Cn3cncn3)C2)nc2ccccc12 (centres undefined) | -138.6% | 
CS(=O)(=O)NC1CCCN(Cc2ccc(OCc3ccccn3)cc2)C1 (centres undefined) | -34.46% | 
